Laboratory results reported in PubChem BioAssay AID2625 (National Center for Advancing Translational Sciences (NCATS), 2010).
Inconclusive results are not listed. Calls of active or inactive are those of the source. Calls come from the whole dose curve; as a rule, active = well fitted curve in the direction sought with a large enough effect; inconclusive = small, poorly fitted or top-dose-only effect, or effect the other way, or another doubt; inactive = no such curve, though single readings can be large or run the other way.

Target: Pyruvate kinase PKLR (Homo sapiens) (UniProt P30613)
Assay: Secondary LDH Assay for Activators of Human Liver Pyruvate Kinase: for Probe SAR;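 note: 0% = uninhibited enzyme rate and 100% = full activation by fructose bisphosphate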
Details: purified hPK-L, LDH-coupled NADH fluorescence kinetic; series mostly up to 58.2 µM; activity change, positive = activation: at the top concentration
Method in brief: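 Purified hPK-L (10 nM) coupled to LDH (1 uM) in pH 8.0 Tris with 0.1 mM PEP, 4 mM ADP, 0.2 mM NADH. Initial rates from kinetic NADH fluorescence depletion over 3–6 min, normalised to uninhibited and fructose-bis-phosphate EC100 activation.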

Chain of Pyruvate kinase PKLR (Homo sapiens) (P30613 whole entry, looked up): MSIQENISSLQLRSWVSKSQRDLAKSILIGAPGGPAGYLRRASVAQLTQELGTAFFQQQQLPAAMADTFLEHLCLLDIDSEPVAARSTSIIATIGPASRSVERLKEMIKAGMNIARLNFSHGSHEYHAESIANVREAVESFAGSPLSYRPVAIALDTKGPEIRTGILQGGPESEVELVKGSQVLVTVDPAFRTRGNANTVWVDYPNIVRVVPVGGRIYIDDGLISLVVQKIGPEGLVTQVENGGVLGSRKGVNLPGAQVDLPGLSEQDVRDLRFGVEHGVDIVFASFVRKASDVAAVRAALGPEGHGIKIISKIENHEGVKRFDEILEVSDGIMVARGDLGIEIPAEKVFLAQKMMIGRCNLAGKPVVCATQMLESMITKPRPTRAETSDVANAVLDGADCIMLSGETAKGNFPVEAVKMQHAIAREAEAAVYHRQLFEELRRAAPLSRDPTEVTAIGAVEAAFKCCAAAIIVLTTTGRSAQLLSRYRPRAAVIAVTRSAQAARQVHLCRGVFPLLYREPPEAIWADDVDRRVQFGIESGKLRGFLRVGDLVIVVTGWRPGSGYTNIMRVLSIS

Activity change, positive = activation, inactive:
O=C1CCc2cc(S(=O)(=O)Nc3ccc4ncccc4c3)ccc2N1 -11.1%
O=C1CCc2cc(S(=O)(=O)Nc3ccc(F)c(Cl)c3)ccc2N1 -3.62%
O=C1CCc2cc([S+](=O)([O-])Nc3ccc(N[S+](=O)([O-])c4ccc5c(c4)CCC(=O)N5)cc3)ccc2N1 -16.4%
CCNc1cccc(S(=O)(=O)N2CCCN(S(=O)(=O)c3ccc4c(c3)OCCO4)CC2)c1 24.7%
O=C1CCc2cc(S(=O)(=O)Nc3cc(F)cc(Cl)c3)c(F)cc2N1 16.2%
Cc1cccc(OC2=NS(=O)(=O)c3ccccc32)c1 -4.46%
Cc1ccc(NC(=O)c2ccc3c(c2)CCC(=O)N3)cc1C -8.05%
O=C1c2ccccc2C(=O)N1c1ccncc1 16%
O=C1c2ccccc2C(=O)N1c1cccc2ccncc12 -12.7%
O=C1CCc2cc(S(=O)(=O)Nc3cccc(Br)c3)ccc2N1 -13.1%
Cc1ccc(NS(=O)(=O)c2cc3c(cc2N2CCCCC2)NC(=O)CC3)cc1C -20.5%
O=C1c2ccccc2C(=O)N1c1ccc(O)cc1 -7.6%
Cc1ccc(NS(=O)(=O)c2cc3c(cc2F)NC(=O)CC3)cc1C 10.1%
Cc1ccc(NS(=O)(=O)c2cc3c(cc2Cl)CCC(=O)N3)cc1C -5.71%
Cc1ccc(NS(=O)(=O)c2cc3c(cc2/C=C/c2ccccc2)NC(=O)CO3)cc1C -5.92%
Cc1ccc(NS(=O)(=O)c2ccc(-c3ccccc3)cc2)cc1C -15.4%
O=C1c2ccccc2C(=O)N1c1ccc2ncccc2c1 -8.34%
O=C1CCc2cc(S(=O)(=O)Nc3cccc(Cl)c3)ccc2N1 -13.6%
O=C1c2ccccc2C(=O)N1c1cccnc1 -3.98%
Cc1ccc(NS(=O)(=O)c2ccc3c(c2)CCC(=O)N3)cc1C -5.17%
O=C1CCc2cc(S(=O)(=O)Nc3cccc(-c4ccccc4)c3)ccc2N1 5.18%
Cc1ccc(NS(=O)(=O)c2ccc(Cl)cc2)cc1C -12.4%
O=C1CCc2cc(S(=O)(=O)Nc3ccccc3Cl)ccc2N1 -18.1%
Cc1ccc(Cl)cc1NS(=O)(=O)c1cc2c(cc1Cl)CCC(=O)N2 14.3%

outcome, inactive:
O=S(=O)(c1ccc2c(c1)OCCO2)N1CCN(S(=O)(=O)c2c(F)cccc2F)CC1
